Reference: the supplement of paper PMC7156485
± gives the standard deviation of the averaged measurements.

The molecules below were run on HCC1569 (assay: cell number relative to DMSO (% of DMSO); higher = more cells (less growth inhibition / toxicity)). Settings: concentration: 10 µM; 24 h.
How it was run: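 HCC1569 and TDF cells were seeded at 800 per well in 384-well plates in RPMI with 10% FBS and treated with compounds at 10 µM for 24 h at 37 °C, in triplicate. After fixation in 3.7% formaldehyde, cells were stained with a rabbit anti-H1.0 antibody, an AlexaFluor 647 secondary and DAPI, and six fields per well were imaged at ×10. H1.0 nuclear intensity or cell number is given as percent of the plate control, using the median of replicates, with HCC1569 values smoothed for positional effects.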
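Note: TDF denotes transformed human dermal fibroblasts of mesenchymal origin.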

Point of comparison: `O=C1C=CC(=O)C=C1` [p-Benzoquinone], cell number 100. Against it:
- CC1CC(C)C(=O)C(C(O)CC2CC(=O)NC(=O)C2)C1 (centres undefined) [Cycloheximide] — lower, 64.3
- COc1cc(C2c3cc4c(cc3C(O)C3COC(=O)C23)OCO4)cc(OC)c1O (centres undefined) [4'-Demethylpipodophyllotoxin] — lower, 59.6
- COc1ccc2c(c[n+](C)c3c4cc5c(cc4ccc23)OCO5)c1OC.[Cl-] [Chelerythrine Chloride] — lower, 90.9
- Cc1sc2ccccc2c1CC1=NCCN1.O=C(O)C(=O)O [Benazoline oxalate] — higher, 104
- NCC(CC(=O)O)c1ccc(Cl)cc1 (racemic) — lower, 99.3
- CC(C)(C)NCC(O)c1ccccc1Cl.Cl (centres undefined) [Tulobuterol hydrochloride] — higher, 101
- CCCCc1ccc(C(=O)O)nc1 [Fusaric acid] — higher, 105
- Cl.Cl.Oc1ccc2c3c1OC1c4[nH]c5c(c4CC4(O)C(C2)N(CC2CC2)CCC314)CC1(O)C2Cc3ccc(O)c4c3C1(CCN2CC1CC1)C5O4 (centres undefined) [nor-Binaltorphimine dihydrochloride] — higher, 106
- CC=C1CN2CCC34C(=C(CC=O)C1CC23)Nc1ccccc14 (centres undefined) [Norfluorocurarine] — the same, 100
- CCNC(=O)C[C@@H]1N=C(c2ccc(Cl)cc2)c2cc(OC)ccc2-n2c(C)nnc21 — lower, 86.4
- COC(=O)c1cc2c(cn1)[nH]c1ccccc12 [Methyl beta-carboline-3-carboxylate] — lower, 98.8
- COC1C=C2CCN(C)C2C2c3cc4c(cc3C(=O)OC12)OCO4.O=[N+]([O-])O (centres undefined) [Ungerine nitrate] — the same, 100
- CCCCC(C#N)(Cn1cncn1)c1ccc(Cl)cc1 (centres undefined) [Myclobutanil] — higher, 104
- CC(C)CC1C(=O)N2CCCC2C2(O)OC(NC(=O)C3C=C4c5cccc6[nH]c(Br)c(c56)CC4N(C)C3)(C(C)C)C(=O)N12.CS(=O)(=O)O (single isomer, unassigned; (+)) [(+)-Bromocriptine methanesulfonate] — lower, 91.1
- Fc1cc(F)c2c(c1)C1C=CCC1C(c1cccnc1)N2 (centres undefined) — lower, 69.8
- CC12CCC3C(CCC4=C(O)C(=O)CCC43C)C1CCC2=O (centres undefined) [Formestane] — higher, 105
- Cl.NCC#Cc1ccccc1 [3-Phenylpropargylamine hydrochloride] — higher, 104
- CC1=C(O)C(=O)C=C2C1=CC=C1C2(C)CCC2(C)C3CC(C)(C(=O)O)CCC3(C)CCC12C (centres undefined) [Celastrol] — lower, 38
- COc1cc(C2c3cc4c(cc3C(O)C3COC(=O)C23)OCO4)cc(OC)c1OC (centres undefined) [Podophyllotoxin] — lower, 61.2 ± 1.9
- CC(C)CC1C(=O)N2CCCC2C2(O)OC(NC(=O)C3C=C4c5cccc6[nH]c(Br)c(c56)CC4N(C)C3)(C(C)C)C(=O)N12.CS(=O)(=O)O (centres undefined) [Bromocriptine mesylate] — within error, 99.5 ± 2.3
- C=CC12CN(C)C3C4COC(CC41)C1(C(=O)Nc4ccccc41)C32.Cl (centres undefined) — higher, 102
- CN1C2CCCC1CC(=O)C2.Cl — lower, 98.6
- Cl.c1ccc(C2CC2)c(OCC2=NCCN2)c1 [Cirazoline hydrochloride] — higher, 102
- Cl.O=C1CCC2(O)C3Cc4ccc(O)c5c4C2(CCN3CC2CC2)C1O5 (centres undefined) [Naltrexone.HCl] — higher, 101
- Cl.O=C1CCC2(O)C3Cc4ccc(O)c5c4C2(CCN3CC2CC2)C1O5 (centres undefined) [Naltrexone hydrochloride] — higher, 103
- CCCC(=O)OCC[N+](C)(C)C [Butyrylcholine] — higher, 101
- CCS(=O)(=O)Nc1cccc(C(=C2CCCCC2)c2cnc[nH]2)c1 — lower, 99.6
- Cc1ncc(CNC(=O)N(CCCl)N=O)c(N)n1.Cl [Nimustine hydrochloride] — lower, 97.8
- COC(C(=O)C(O)C(C)O)C1Cc2cc3cc(OC4CC(OC5CC(O)C(OC)C(C)O5)C(OC(C)=O)C(C)O4)c(C)c(O)c3c(O)c2C(=O)C1OC1CC(OC2CC(OC3CC(C)(O)C(OC(C)=O)C(C)O3)C(O)C(C)O2)C(O)C(C)O1 (centres undefined) [Chromomycin A3] — lower, 42.1
- CCCCCN(C)CCC(O)(P(=O)([O-])O)P(=O)(O)O.[Na+] — lower, 99.5
- CC1(C(=O)O)C2CCC(O2)C1(C)C(=O)O (centres undefined) [Cantharidic Acid] — lower, 19.6
- C[N+]1(C)CCOC(O)(c2ccc(-c3ccc(C4(O)C[N+](C)(C)CCO4)cc3)cc2)C1.[Br-].[Br-] (centres undefined) [Hemicholinium-3] — the same, 100
- c1ccc2c(c1)[nH]c1cnccc12 [Norharmane] — the same, 100
- Nc1ncnc2c1ccn2C1OC(CO)C(O)C1O (centres undefined) [Tubericidin] — lower, 42.7
- COc1cc2c(cc1OC)C(C)NCC2 (centres undefined) [Salsolodine] — higher, 105
- COc1ccc(Cc2nccc3cc(OC)c(OC)cc23)cc1OC.Cl [Papaverine hydrochloride] — lower, 87.1 ± 1.7
- CC(C)(C)c1o[nH]c(=O)c1CC(N)C(=O)O (centres undefined) — lower, 98.3
- COC1C(O)C(C)OC(OC2C(Oc3cccc4c(O)c5c(=O)oc6ccc(C)c7c(=O)oc(c34)c5c67)OC(C)C(O)C2O)C1O (centres undefined) [Chartreusin] — higher, 105
